Screening data as filed in PubChem BioAssay.
Pf growth 96h – Primary qHTS for delayed death inhibitors of the malarial parasite plastid, 96 hour incubation | P. falciparum luciferase reporter growth, 96 h | Potency, µM (doses to about 28.7 µM), without a hit: at the top dose activity change, negative = inhibition, actives largely listed as inhibitors | 320,000 compounds, 6.9% hits | AID 504834, 2011; further: on the % scale 0 is the no-effect control and ±100 the full control effect
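Luminescence readout: decreased luciferase signal marks inhibited growth of reporter-expressing P. falciparum in infected red cells (2% hematocrit, 0.05% parasitemia final), exposed to compound two generations (96 h, 37 C, 5% CO2).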
HCV inh – qHTS Assay for Inhibitors of Hepatitis C Virus (HCV). Huh7.5.1 HCVcc-Cre infection, luciferase reporter, 44 h. Potency, µM (series often up to 41.8 µM), for the others: top-dose activity change, negative = inhibition, usual class: inhibitors. 340,000 compounds, 3.4% hits; further: on the % scale 0 is the no-effect control and ±100 the full control effect
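Reporter virus HCVcc-Cre (~0.5 moi) infects cells exposed to compound; seeding density 1,000 cells/well with 4 h settling beforehand. Luminescence, 15 sec read, taken 44 h post-infection following a 15 min RT substrate incubation.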
Pf growth 48h – Primary qHTS for delayed death inhibitors of the malarial parasite plastid, 48 hour incubation; Potency, µM (doses to about 28.7 µM), inactives show at the top dose activity change, negative = inhibition, actives largely listed as inhibitors; 310,000 compounds, 5.9% hits; P. falciparum luciferase growth in erythrocytes, 48 h; AID 504832, 2011; further: on the % scale 0 is the no-effect control and ±100 the full control effect
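Firefly luciferase activity from engineered P. falciparum reports growth; inhibitors lower the luminescent signal. Cultures contained 2% hematocrit erythrocytes at 0.1% final parasitemia.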
AMA1-RON2 inh – qHTS for Inhibitors of AMA1-RON; Towards Development of Antimalarial Drug Lead: Primary Screen. Potency, µM (series often up to 58.2 µM), for the others: at the top dose activity change, negative = inhibition, hits mostly inhibitors. 360,000 compounds, 0.2% hits. AlphaScreen AMA1-biotinylated RON2 peptide binding. Plasmodium falciparum AMA1 (3D7) - RON2 peptide interaction;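 further: 0% = vehicle wells and -100% = peptide control; nearly all actives have a fitted effect of over 45% in size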
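AMA1 (3D7) with his tag at 25 nM final met compounds first, then biotinylated RON2 peptide at 25 nM; detection used donor plus acceptor beads, 10 µg/mL apiece, read by AlphaScreen after 30 min at room temperature.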
SARS PLpro yeast – qHTS of Yeast-based Assay for SARS-CoV PLP; S. cerevisiae expressing SARS-CoV PLpro, growth rescue; Potency, µM (doses to about 32.9 µM), without a hit: top-dose activity, positive = growth rescue, hits mostly activators; 330,000 compounds, 0.19% hits; AID 485353, 2010; calls by dose curve; further: 0% is about no effect; nearly all actives have a fitted effect of over 55% in size
NS1 function inh – qHTS Assay for Inhibitors of Influenza NS1 Protein Function. 270,000 compounds, 0.4% hits. AID 2326, 2010. Potency, µM (top dose mostly 46.1 µM), inactives show at the highest dose activity, positive = more growth; calls by dose curve; further: actives are rising curves; nearly all actives have a fitted effect of over 50% in size
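Read-out: OD600 growth recovery of NS1-expressing budding yeast. Cells grown overnight at 30C in -URA glucose medium, washed, resuspended and diluted 1:100 in 2% galactose assay medium, pH 6.0. Same strain lacking NS1 served as positive control.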
* hit, by the source's call. An excerpt weighted towards active compounds, which were near 12% of everything screened. Unless noted, the call rests on the fitted dose curve; in most records, active means well fitted curve in the direction sought with a large enough effect; inconclusive means small, poorly fitted or top-dose-only effect, or another doubt; inactive means no such curve, though single readings can be large; an effect the other way counts as inactive or inconclusive. Potency means the concentration at half of the fitted maximal effect.

What do the screens show for `CC(=O)Oc1ccc(C(=O)Nc2cc(NC(=O)c3ccc(OC(C)=O)cc3)cc(C(=O)NC(C)(C)C)c2)cc1`?
Pf growth 96h: 2.62µM*; HCV inh: 6.3%; Pf growth 48h: inconclusive; AMA1-RON2 inh: 10.0%; SARS PLpro yeast: 1.4%; NS1 function inh: 8.0%

How did NS(=O)(=O)c1ccc(CNC(=O)c2cc(-c3cccnc3)nc3ccc(Br)cc23)cc1 do in these assays?
Pf growth 96h: inconclusive; HCV inh: 2.2%; Pf growth 48h: -23.9%; AMA1-RON2 inh: 14.8%; SARS PLpro yeast: inconclusive; NS1 function inh: 2.8%

How did CCCOC(=O)C1=C(C)NC(=O)NC1c1cc2c(cc1Br)OCO2 (configuration not stated) do in these assays?
Pf growth 96h: 9.7%; HCV inh: 3.1%; Pf growth 48h: inconclusive; AMA1-RON2 inh: -2.3%; SARS PLpro yeast: -0.9%; NS1 function inh: 15.7%

What do the screens show for `c1ccc(-c2nc3c4ccccc4ccn3c2CN2CCCCC2)cc1`?
Pf growth 96h: inconclusive; HCV inh: -18.7%; Pf growth 48h: inconclusive; AMA1-RON2 inh: -1.3%; SARS PLpro yeast: 0.0%; NS1 function inh: -4.9%

Results for CCOc1ccc(CCNC(=O)COC(=O)/C=C/c2ccco2)cc1OCC ?
Pf growth 96h: 7.38µM*; HCV inh: -1.7%; Pf growth 48h: 8.28µM*; AMA1-RON2 inh: -10.7%; SARS PLpro yeast: inconclusive; NS1 function inh: 2.3%

What do the screens show for `O=c1cc(O)c2sc(Nc3ccc(Cl)c(F)c3)nc2[nH]1`?
Pf growth 96h: 5.86µM*; HCV inh: inconclusive; Pf growth 48h: 1.65µM*; AMA1-RON2 inh: -12.5%; SARS PLpro yeast: 0.5%; NS1 function inh: 13.1%

What do the screens show for `Cn1cc(/C=N/NC(N)=S)c2ccccc21`?
Pf growth 96h: inconclusive; HCV inh: 12.1%; Pf growth 48h: 1.9%; AMA1-RON2 inh: 78.8%; SARS PLpro yeast: 20.9%; NS1 function inh: 4.1%

Results for COc1ccc(Br)cc1C(=O)Nc1ccccc1N1CCN(C(=O)c2ccccc2)CC1 ?
Pf growth 96h: -10.9%; HCV inh: 11.2µM*; Pf growth 48h: inconclusive; AMA1-RON2 inh: 2.4%; SARS PLpro yeast: -0.7%; NS1 function inh: 14.9%

Results for COc1cccc(-n2cnc3scc(-c4cccs4)c3c2=O)c1 ?
HCV inh: 11.2µM*; Pf growth 48h: -25.2%; AMA1-RON2 inh: 3.5%; SARS PLpro yeast: -9.8%; NS1 function inh: -6.0%

How did COc1ccc(OC)c(-c2csc(NC(=O)CN3C(=O)NC4(CCCC4)C3=O)n2)c1 do in these assays?
Pf growth 96h: -24.9%; HCV inh: inconclusive; Pf growth 48h: 0.6%; AMA1-RON2 inh: -22.8%; SARS PLpro yeast: -1.8%

What do the screens show for `Cc1ccccc1OCC(=O)NCC(=O)N/N=C/c1ccc(Br)o1`?
Pf growth 96h: -25.5%; HCV inh: -8.0%; Pf growth 48h: 0.3%; AMA1-RON2 inh: -27.9%; SARS PLpro yeast: -9.7%; NS1 function inh: 4.0%

What do the screens show for `CC(=O)Nc1ccc(Nc2nc(-c3sc(NC(C)=O)nc3C)cs2)cc1`?
Pf growth 96h: inconclusive; HCV inh: 11.2µM*; Pf growth 48h: inconclusive; AMA1-RON2 inh: -6.2%; SARS PLpro yeast: 2.1%; NS1 function inh: 9.0%

What do the screens show for `CCN(CC)S(=O)(=O)c1ccc(Nc2nc3ccccc3n3nnnc23)cc1`?
Pf growth 96h: -2.5%; HCV inh: -24.7%; Pf growth 48h: 4.65µM*; AMA1-RON2 inh: 5.7%; SARS PLpro yeast: -0.8%; NS1 function inh: inconclusive

Results for CCOP(=O)(OCC)c1nc(-c2ccc(F)cc2)oc1NCc1ccccc1 ?
Pf growth 96h: inconclusive; HCV inh: -25.8%; Pf growth 48h: inconclusive; AMA1-RON2 inh: -1.5%; SARS PLpro yeast: -1.4%; NS1 function inh: 3.2%

Results for CCN1CCN(c2ccc(S(=O)(=O)N3CCCCC3)cc2NC(=O)/C=C/c2ccc([N+](=O)[O-])cc2)CC1 ?
Pf growth 96h: 1.85µM*; HCV inh: inconclusive; Pf growth 48h: 2.08µM*; AMA1-RON2 inh: -26.1%; SARS PLpro yeast: -0.4%

How did CCCOC(=O)C1=C(C)NC2=C(C(=O)CCC2)C1c1cccc(OC)c1OC (configuration not stated) do in these assays?
Pf growth 96h: 8.28µM*; HCV inh: 2.3%; Pf growth 48h: 13.8%; AMA1-RON2 inh: -1.3%; SARS PLpro yeast: -0.6%; NS1 function inh: -9.7%
